About 4,100 (1.1%) of roughly 370,000 compounds were called active.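 How the source made its calls: active means inhibition above the mean over all tested compounds plus 3 SD (cut at about 3.6% in these data); inactive means the rest.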 The sample as a whole holds a higher share of actives than the screen did.
Test: relief of DAX-1 repression of SF-1 activity – cell-based, luminescence, SF-1 (NR5A1), full-length DAX-1, primary screen (AID 652010);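 further: 0% = DAX-1 cells with DMSO and 100% = cells lacking DAX-1 with DMSO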
Details: HEK293T StAR-luciferase reporter, SF-1/DAX-1 repression relief; at 6.8 µM; stronger effect = higher value
With `COc1ccc2c(c1)NP(=S)(c1ccccc1)N2` (stereo not given) the inhibition was 6.3% (active).
In the case of `Cc1cc(C)c2c(c1)NP(=S)(c1ccccc1)N2` (stereo not given), the inhibition is reported as 4.45% (active).
For `COP(=O)(Sc1ccccc1)C(Cc1ccccc1)NC(=O)OCc1ccccc1` (stereo not given), the inhibition was -2.01% (inactive).
With `Cc1nc2nc(C)c(CCC(=O)N3CCC4(CC3)OCCO4)c(C)n2n1` the inhibition was 0.57% (inactive).
In the case of `CCOc1cccc(=NC2CCCCC2)c2c(C)[nH]c(C)c12`, the inhibition is reported as -0.76% (inactive).
With `Cc1ccccc1CCC[C@@H](CC1CCCCC1)CN(C)C(=O)Oc1ccccc1` the inhibition was -0.86% (inactive).
With `Cc1c(Oc2cc(NN3CCCCC3)c([N+](=O)[O-])cc2[N+](=O)[O-])cccc1[N+](=O)[O-]` the inhibition was 0.11% (inactive).
In the case of `C[C@]12CCC3C(CC[C@H]4[C@H](O)[C@H](O)CC[C@]34C)C1CCC2=O` (stereo not given in full), the inhibition is reported as -0.89% (inactive).
With `CC(=O)N1CN2CN(C(C)=O)CC(C(=O)c3ccc(Br)cc3)(C2)C1` the inhibition was 0.07% (inactive).
For `c1cncc(CNC2=NCCC2)c1`, the inhibition was 0.16% (inactive).

Reference: PubChem BioAssay AID652010 (The Scripps Research Institute Molecular Screening Center, 2013)
